According to the supplement of paper PMC10338343:
± gives the standard deviation.

Tests used:
[1] = system: MILI (PIWIL2) piRISC loaded with L1MC piRNA (26 nt); test: pre-steady-state target cleavage rate (min^-1); guide: L1MC piRNA 5'p-UAACUAAAUACUAUGCAAGCUGUAGG; higher = faster piRNA-guided slicing of the target; conditions: auxiliary factor: 500 nM mouse GTSF1
How it was run: (§1)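 Active affinity-purified piRISC (1 nM) loaded with one synthetic guide was mixed with a transcribed, DNA-blocked target RNA library (0.1 nM), with or without 500 nM GTSF1 partner protein, in HEPES–potassium acetate buffer at 33 °C for 0–8 or 0–960 min. Uncleaved targets were sequenced, normalised to depth and to weakly complementary targets, and pooled across three trials, with k3 capped at 0.0001 min^-1. The pre-steady-state cleavage rate was determined with a burst-and-steady-state fit.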

[2] = system: EfPiwi piRISC loaded with L1MC piRNA (26 nt); test: pre-steady-state target cleavage rate (min^-1); auxiliary factor: 500 nM Ephydatia muelleri Gtsf1; guide: L1MC piRNA 5'p-UAACUAAAUACUAUGCAAGCUGUAGG; MIWI and MILI are mouse PIWI proteins and EfPiwi is from a freshwater sponge; tags in brackets are library labels; higher = faster piRNA-guided slicing of the target
How it was run: as §1

Q: UCCUGCUACAGCUUGCAUAGUAUGUUAGUUA was tested. Which “pre-steady-state target cleavage rate” value [1] did it give?
A: 0.164 ± 0.036

Q: What about the “pre-steady-state target cleavage rate” value [2] of the same sequence?
A: 0.00247 ± 0.002

Q: How did the “pre-steady-state target cleavage rate” value [1] turn out when UCCUCCUACAGCUUGCAUAGUAAUUAGAUA was run?
A: 0.179 ± 0.046

Q: What about the “pre-steady-state target cleavage rate” value [2] of the same sequence?
A: 0.00553 ± 0.0026

Q: How did the “pre-steady-state target cleavage rate” value [1] turn out when UCCUGCUACAGCUUGGAUAGUAAUUAGUUA was run?
A: 0.204 ± 0.021

Q: And the “pre-steady-state target cleavage rate” value [2]?
A: 0.00773 ± 0.0024

Q: How did the “pre-steady-state target cleavage rate” value [1] turn out when UCCUCGAUCAGCUUGCAUAGUAUUUACAAA was run?
A: 0.135 ± 0.026

Q: What about the “pre-steady-state target cleavage rate” value [2] of the same sequence?
A: 0.00554 ± 0.003

Q: What does the source list for UCCUGCUACAGCUUGCAUAGUAUUGAGUUA?
A: pre-steady-state target cleavage rate [1]: 0.114 ± 0.027; pre-steady-state target cleavage rate [2]: 0.00424 ± 0.0019

Q: UCCUGCUACAGCUUGCAUAGUAUUUUCUUA was tested. Which “pre-steady-state target cleavage rate” value [1] did it give?
A: 0.0484 ± 0.01

Q: And the “pre-steady-state target cleavage rate” value [2]?
A: 0.00359 ± 0.002

Q: What does the source list for UCCUGGAUGAGCUUGCAUAAUAUUUAGUUA?
A: pre-steady-state target cleavage rate [1]: 0.266 ± 0.035; pre-steady-state target cleavage rate [2]: 0.00543 ± 0.0021

Q: With UCCUGGAUGAGCUUGCUUAGUAUUAAGUUA as the sequence, how does the “pre-steady-state target cleavage rate” value [1] read?
A: 0.128 ± 0.021

Q: What about the “pre-steady-state target cleavage rate” value [2] of the same sequence?
A: 0.00314 ± 0.0031

Q: With UCCUGGUACAGCUUGCAUAGUAUUUAGCUUA as the sequence, how does the “pre-steady-state target cleavage rate” value [1] read?
A: 0.204 ± 0.041

Q: And the “pre-steady-state target cleavage rate” value [2]?
A: 0.00493 ± 0.0023

Q: What does the source list for UCCUCCUACAGCUUGCAUAUAUUUAGUUA?
A: pre-steady-state target cleavage rate [1]: 0.0398 ± 0.0083; pre-steady-state target cleavage rate [2]: 0.00725 ± 0.0034

Q: For UCCUCCUUCAGCUUCCAUAGUAUUUAGUUA, which “pre-steady-state target cleavage rate” value [1] is on record?
A: 0.0522 ± 0.015

Q: What about the “pre-steady-state target cleavage rate” value [2] of the same sequence?
A: 0.00448 ± 0.0019

Q: For UCCUGGAUCAGCUUGCAUAGUAUUUUGAUA, which “pre-steady-state target cleavage rate” value [1] is on record?
A: 0.0355 ± 0.013

Q: And the “pre-steady-state target cleavage rate” value [2]?
A: 0.00716 ± 0.003

Q: UCCUGCUACAGCUUGCAUAGUAUUUACUUA was tested. Which “pre-steady-state target cleavage rate” value [1] did it give?
A: 0.171 ± 0.032

Q: And the “pre-steady-state target cleavage rate” value [2]?
A: 0.00356 ± 0.0027

Q: Which results are given for UCCUGCUACACCUUGCAUAGUAUUUACUUA?
A: pre-steady-state target cleavage rate [1]: 0.102 ± 0.034; pre-steady-state target cleavage rate [2]: 0.00306 ± 0.003

Q: For UCCUGCUACUCCUUGCAUAGUAUUUACAAA, which “pre-steady-state target cleavage rate” value [1] is on record?
A: 0.0669 ± 0.016

Q: And the “pre-steady-state target cleavage rate” value [2]?
A: 0.00249 ± 0.0023

Q: For UCCUGCUACAGCUAGCAUAGUAUUUACUUA, which “pre-steady-state target cleavage rate” value [1] is on record?
A: 0.351 ± 0.051

Q: And the “pre-steady-state target cleavage rate” value [2]?
A: 0.00364 ± 0.0025

Q: For UCCUGCUACAGCUUGCAUAGUAUUUAGUAUA, which “pre-steady-state target cleavage rate” value [1] is on record?
A: 0.292 ± 0.044

Q: And the “pre-steady-state target cleavage rate” value [2]?
A: 0.00675 ± 0.0019

Q: UCCUGGAUCAGGUUGCAUAGUAUUUAGAAA was tested. Which “pre-steady-state target cleavage rate” value [1] did it give?
A: 0.185 ± 0.029

Q: And the “pre-steady-state target cleavage rate” value [2]?
A: 0.00341 ± 0.0019

Q: With UCCUCCUACAGCUUGCAUAUUAUUUAGUUA as the sequence, how does the “pre-steady-state target cleavage rate” value [1] read?
A: 0.0824 ± 0.011

Q: And the “pre-steady-state target cleavage rate” value [2]?
A: 0.0783 ± 0.025

Q: Which results are given for UCCUGCUACAGCUAGCAUAGUAUUAAGUUA?
A: pre-steady-state target cleavage rate [1]: 0.3 ± 0.032; pre-steady-state target cleavage rate [2]: 0.00662 ± 0.0026

Q: With UCCUGGAACAGCUUGCACUAGUAUUUAGUUA as the sequence, how does the “pre-steady-state target cleavage rate” value [1] read?
A: 0.0388 ± 0.0091

Q: And the “pre-steady-state target cleavage rate” value [2]?
A: 0.00312 ± 0.0026

Q: With UCCUGGUACAGCUAGCAUAGUAUUUAGAUA as the sequence, how does the “pre-steady-state target cleavage rate” value [1] read?
A: 0.0905 ± 0.022

Q: What about the “pre-steady-state target cleavage rate” value [2] of the same sequence?
A: 0.00618 ± 0.0029

Q: How did the “pre-steady-state target cleavage rate” value [1] turn out when UCCUGCUACAGCUUGCAUAGUAUUUAGUAA was run?
A: 0.182 ± 0.024

Q: What about the “pre-steady-state target cleavage rate” value [2] of the same sequence?
A: 0.00553 ± 0.0022

Q: How did the “pre-steady-state target cleavage rate” value [1] turn out when UCCUGGAACUGCUUCCAUAGUAUUUAGUUA was run?
A: 0.074 ± 0.022

Q: What about the “pre-steady-state target cleavage rate” value [2] of the same sequence?
A: 0.00266 ± 0.0013

Q: With UCCUGGAACAGCUUGCAUAGUAUUUUGAAA as the sequence, how does the “pre-steady-state target cleavage rate” value [1] read?
A: 0.0888 ± 0.027

Q: What about the “pre-steady-state target cleavage rate” value [2] of the same sequence?
A: 0.00294 ± 0.0022
